Bioassay records from PubChem BioAssay.
BAZ2B inh – blocks human BAZ2B; Q9UIF8; hit rate 4.4% among 360,000; Potency, µM (top dose mostly 114 µM), for the others: top-dose activity change, negative = inhibition, most hits filed as inhibitors; AlphaScreen BAZ2B-H3K14Ac peptide displacement; further: potency means the concentration at half of the fitted maximal effect; on the % scale 0 is the no-effect control and ±100 the full control effect; nearly all actives have a fitted effect of over 60% in size
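AlphaScreen displacement: compounds (up to 110uM) incubated 30 min at room temperature with a preformed 50 nM BAZ2B/50 nM biotinylated H3K14Ac peptide complex in PBS pH 7.4 with Tween-20. Donor and acceptor beads at 10 ug/mL final added, 20 min light-protected before reading.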
CtBP-E1A blk – CtBP/E1A binding inhibition; AID 651724; activity change, % (concentration not given with the values); AlphaScreen GST-E1A/His-CtBP binding, 1536-well; active compounds read low; hit rate 0.49% among 340,000; in the data active means activity change below about -65%; inconclusive means mostly about -30% to -63%; further: on the % scale 0 is the no-effect control and ±100 the full control effect
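In 5 uL wells, 23 nL compound meets equimolar GST-E1A and His-CtBP (5X stock 125 nM each) for 2 h, 37 °C. Beads (5X, 50 ug/mL) then 1 h, 37 °C, dark.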
JMJD2A Tudor – JMJD2A Tudor domain (human) inhibition. O75164. AlphaScreen JMJD2A-Tudor / H3K4me3 peptide binding. Potency, µM (doses to about 114 µM), for the others: at the top dose activity change, negative = inhibition, usual class: inhibitors. hit rate 4.4% among 390,000; further: potency means the concentration at half of the fitted maximal effect; on the % scale 0 is the no-effect control and ±100 the full control effect; nearly all actives have a fitted effect of over 50% in size
Six1-Eya2 blk – blocks human Six1 binding to Eya2; Q15475+O00167; AlphaScreen GST-Six1/His-Eya2 binding, biochemical; active compounds read low; activity change, % (no concentration beside the values); hit rate 0.56% among 360,000; AID 651725; in the data active means activity change below about -65%; inconclusive means mostly about -30% to -63%; further: on the % scale 0 is the no-effect control and ±100 the full control effect
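Compounds are tested against tagged Six1 and Eya2 proteins bridged by glutathione donor and nickel acceptor beads; after a one-hour incubation at 37 °C without light, AlphaScreen emission is recorded.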
G9a inh – G9a (human) methyltransferase inhibition; Q96KQ7; Potency, µM (series often up to 102 µM), for the others: top-dose activity, negative = inhibition, actives largely listed as inhibitors; G9a H3K9 monomethylation, AlphaScreen, 2 h; hit rate 8.8% among 350,000; further: potency means the concentration at half of the fitted maximal effect; on the % scale 0 is the no-effect control and ±100 the full control effect; nearly all actives have a fitted effect of over 75% in size
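Compounds were preincubated with 20 nM G9a for 15 min, after which biotinylated H3K9 peptide (500 nM) and SAM (20 uM) started a 2 h room-temperature reaction. Monomethylated product was quantified by antibody-based AlphaScreen chemiluminescence.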
HP1b chromo inh – blocks HP1-beta chromodomain binding to methylated histone tails. Potency, µM (titrated, usually from 114 µM), for inactives: top-dose activity change, negative = inhibition, most hits filed as inhibitors. AlphaScreen HP1-beta / biotin-H3K9me3 peptide binding. AID 540317. hit rate 0.56% among 390,000; further: potency means the concentration at half of the fitted maximal effect; nearly all actives have a fitted effect of over 70% in size
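Compound inhibition of the preformed complex between 50 nM HP1-beta and 50 nM biotinylated H3K9me3 peptide was read by AlphaScreen. Buffer was PBS pH 7.4 with 0.01% Tween-20. Incubations ran 30 min at room temperature, with 10 ug/mL donor/acceptor beads.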
* marks the source's active call; other numbers are inactive results; ? = inconclusive; · = no result shown; ! = not active in a repeat; [ ] = another dose, or the depositor's remark. An excerpt weighted towards active compounds, which were near 10% of everything screened. Unless noted, the call rests on the fitted dose curve; in most records, active means well fitted inhibition curve with a large enough effect; inconclusive means small, poorly fitted or top-dose-only effect; inactive means no such curve, though single readings can be large or run the other way.

SMILES	BAZ2B inh	CtBP-E1A blk	JMJD2A Tudor	Six1-Eya2 blk	G9a inh	HP1b chromo inh
CCN(CC(=O)Nc1ccc2c(c1)OCCO2)C(=O)/C=C/c1ccc(F)cc1	-20%	-7	-26%	-1	-9%	28%
O=c1c2nccnc2[nH]c(=S)n1Cc1ccccc1	·	3	-1%	8	40µM*	67%
CCNC(=O)NC(=O)COC(=O)c1ccccc1SCC(=O)NC(=O)NCC	-2%	-1	?	4	45µM*	?
O=C(CSc1n[nH]c(-c2cccnc2)n1)Nc1cccc(Cl)c1	2%	4	-9%	4	50µM*	82%
CCc1ccc(-n2nc3cc(C)c(NC(=O)c4cccc5ccccc45)cc3n2)cc1	-17%	·	4%	·	?	29%
COc1ccc(OC)c(C2Nc3c(C)cc(C)cc3-c3cc(C)nn32)c1 (centres undefined)	?	·	?	·	-37%[59 µM]	-15%
COc1ccc(OC)c(-c2csc(NC(=O)Cc3cc(OC)c(OC)c(OC)c3)n2)c1	1%	-5	-16%	-7	19%	12%
C=C1c2ccccc2O[C@H](C(=O)OCC)[C@@H]1CC(C)(C)c1ccccc1	·	·	·	·	3%	·
Cc1cc(N2CCC(C(=O)Nc3ccc(F)cc3F)CC2)n2nc(C)c(-c3ccc(Cl)cc3)c2n1	-2%	·	-1%	·	-4%[59 µM]	41%
Cc1ccc(C(=O)N[C@@H](C)CN2C3=NC[C@H](C(C)C)N3C[C@H]2Cc2ccc(O)cc2)cc1Br	-35%	-3	79µM*	-2	?	-8%
CC1CC(=O)c2c(cc3c(-c4c(O)cc(O)c5c(O)c6c(cc45)OC(C)CC6=O)c(O)cc(O)c3c2O)O1 (centres undefined)	40µM*	?	45µM*	?	?	?
COc1ccc(-c2nc(C)ncc2N=Nc2ccccc2)cc1	11µM*	?	45µM*	?	?	-80%
O=C(CCCCl)Nc1c2c(nn1-c1ccccc1)CSC2	-17%[57.1 µM]	0	-7%	3	2%	31%
CCC(C)Nc1ccc(NC(C)CC)cc1 (centres undefined)	35µM*	?	40µM*	-1	2%[0.501 µM]	?
CC(=O)c1cccc(NC(=O)CC2S/C(=N/N=C/c3ccccc3)NC2=O)c1 (centres undefined)	-17%	·	3%	-8	42%[59 µM]	58%
COc1ccc(OC(=O)C(C)N2C(=O)c3ccccc3C2=O)cc1 (centres undefined)	0%	6	3%	-10	-1%	58%
C/C=C/COC(=O)c1[nH]c2c(c1C)C(=O)CC(c1ccco1)C2 (centres undefined)	50µM*	19	50µM*	-12	45µM*	-8%
CCCCCCn1c(=O)[nH]c2nc3cc(N)c(C)cc3nc2c1=O	3%	?	-21%	?	3.5µM*	5%
Cc1nn(CCC(=O)NCc2ccc(N(C)C)cc2)c(=O)c2nn(-c3ccccc3)c(C)c12	-13%	3	-25%	-3	45µM*	43%
C1CCc2c(nnc3c2-c2nonc2CC3)C1	6%	6	-3%	5	32µM*	23%
Cc1ccc(/C=C/C(=O)Nc2ccc([N+](=O)[O-])cc2)o1	50µM*	0	-8%	0	28µM*	14%
COc1ccc(/C=C/C(=O)c2ccccc2O)cc1	?	9	63µM*	9	45µM*	-21%
Cc1cc(SCC(=O)N/N=C/c2ccc(O)c(O)c2)nc2ccccc12	45µM*	-13	?	-7	·	?
CCCCOCc1cc(CN2CCN(c3cccc(Cl)c3)CC2)c(O)c2ncccc12	5.6µM*	·	4µM*	·	-2%[59 µM]	59%
CC(C)(C)n1[nH]c2c3c(ccc2c1=O)C(=O)c1ccccc1C3=O	-10%	-15	-21%	?	?	18%
SMILES	BAZ2B inh	CtBP-E1A blk	JMJD2A Tudor	Six1-Eya2 blk	G9a inh	HP1b chromo inh
Cc1ccc(Nc2nc3ccccc3s2)c(C)c1	9%	0	8%	3	16%[59 µM]	47%
CN1CCN(C(=S)c2ccc(N(C)C)cc2)CC1	1%	-4	-18%	-3	?	?
COc1ccc(C2C(C(C)=O)=C(O)C(=O)N2CCCn2ccnc2)cc1 (centres undefined)	?	6	89µM*	1	-1%[0.0925 µM]	14%
Cc1nc(NCCOc2ccccc2)sc1C(=O)Nc1ccccc1	-26%	-11	-19%	-3	45µM*	25%
O=C(Nc1ccc(-c2cn3cccnc3n2)cc1)c1ccccc1F	-3%	·	-15%	·	-3%[59 µM]	7%[57 µM]
Cc1cccc(Nc2ccc(S(=O)(=O)N3CCOCC3)cc2[N+](=O)[O-])c1	?	?	10µM*	?	?	?
CC1CCCCN1S(=O)(=O)c1ccc(C(=O)Nc2nnc(-c3ccco3)o2)cc1 (centres undefined)	89µM*	-18	-10%	-26	·	27%
CCOC(=O)c1sc(NC(=O)c2cc3nc(-c4ccccc4)cc(C(F)(F)F)n3n2)c(C(=O)OCC)c1C	-19%	·	-4%	·	4%[59 µM]	19%
COc1ccc(OCC(=O)Nc2c(C(=O)N(CCN(C)C)Cc3ccco3)oc3ccccc23)cc1	71µM*	?	?	-28	15%[59 µM]	?
Cc1ccc(C(=O)OCC(=O)c2ccc(CC(=O)N3CCOCC3)s2)cc1C	50µM*	-1	?	-9	?	19%
Cc1ccc2[nH]c3c(N4CCN(Cc5ccc6c(c5)OCO6)CC4)ncnc3c2c1	?	·	·	·	50µM*	·
COc1ccc(CC(=O)Nc2ccc(S(=O)(=O)N3CCCCC3)cc2)cc1OC	2%	?	-23%	-10	?	13%
CCOC(=O)Nc1ccc2c(c1)C(=NNC(N)=S)c1ccccc1-2	·	-65*	?	-79*	·	4%
NC1=CC(=O)C(=O)c2ccccc21	·	-24	-17%	1	·	-1%
CCC(=O)N1c2ccccc2CC1C(=O)NCCN1CCN(c2cccc(C(F)(F)F)c2)CC1 (centres undefined)	-21%	·	-9%	·	6%[12.7 µM]	21%
O=S(=O)(Nc1cccc(-c2ccc(N3CCCCCC3)nn2)c1)c1cccc(F)c1	-20%[57.1 µM]	·	-26%	-19	32µM*!	18%
CC(=O)Nc1ccc(N2CCN(C(=O)c3cccs3)CC2)cc1	9%	7	-7%	0	8%	26%
O=C1CSC(=S)N1Cc1cccnc1	40µM*	-6	?	-2	?	?
CN(C)CCCn1cc(C2=C(c3c[nH]c4ccccc34)C(=O)NC2=O)c2ccccc21	·	·	·	·	14µM*	·
O=C(Nc1nnc(N2CCCCCC2)s1)Nc1cc(F)ccc1F	-9%	·	-7%	·	-5%[59 µM]	26%
